FBW7 activator: human FBW7 E3 ligase activation, primary screen. AlphaScreen FBW7–phospho-cyclin E peptide binding, activator screen. Q969H0. AID 1259310. normalized activity (activation), % at 26.1 µM. 650,000 compounds, 0.13% hits; in the data active = normalized activity above about 1.9%;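 also: purified mutant Fbw7 with reduced substrate affinity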
MITF inh: human MITF inhibition, primary screen | O75030 | AlphaScreen MITF homodimerization, bead proximity signal | inhibition, % at 2.6 µM | 650,000 compounds, 0.91% hits | AID 1259374; in the data active = inhibition above about 50%
GPR151 activ: human GPR151 activation; Q8TDV0; PathHunter beta-arrestin GPR151 cells, luminescence; activation, % at 11.2 µM; 650,000 compounds, 1% hits; AID 1508602; in the data active = activation above about 4.9%
Target sequence (Q8TDV0 whole entry, looked up): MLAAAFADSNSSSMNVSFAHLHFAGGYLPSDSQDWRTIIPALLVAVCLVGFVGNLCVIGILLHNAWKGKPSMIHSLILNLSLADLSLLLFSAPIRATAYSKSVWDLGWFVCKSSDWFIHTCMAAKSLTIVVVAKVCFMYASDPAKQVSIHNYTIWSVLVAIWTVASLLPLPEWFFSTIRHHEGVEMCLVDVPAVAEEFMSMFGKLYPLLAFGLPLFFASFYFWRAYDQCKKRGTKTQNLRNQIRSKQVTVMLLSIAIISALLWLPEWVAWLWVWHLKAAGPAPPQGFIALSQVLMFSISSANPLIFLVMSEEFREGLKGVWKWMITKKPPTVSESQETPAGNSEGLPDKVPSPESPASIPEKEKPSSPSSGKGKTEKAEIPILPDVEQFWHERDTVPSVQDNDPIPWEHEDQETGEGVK
TEAD-YAP block: TEAD-YAP interaction inhibition; 640,000 compounds, 1.4% hits; AID 1259422; HEK-TIYL cells, TEAD-Gal4/YAP UAS-luciferase luminescence; inhibition, % at 9.12 µM; in the data active = inhibition above about 32%
Large screens that a line does not name were inactive. An excerpt weighted towards active compounds, which were near 3.4% of everything screened.

CCOc1ccc(/C=C/C(=O)Nc2ccccc2)cc1	TEAD-YAP block 51.2
C=CCOC(=O)/C(=C\c1ccco1)NC(=O)c1ccc(C)cc1	none
Cc1cc(NCCO)nc(Nc2ccc(-n3ccnc3)cc2)n1	none
CC(=O)c1c(C)[nH]c2ccccc2c1=O	none
Cc1cc(N2CCN(c3ccco3)CC2)n2ncnc2n1	none
COCCN(CCOC)S(=O)(=O)c1ccc(C(=O)Nc2nc3ccc(OC)cc3s2)cc1	none
COc1cc([N+](=O)[O-])ccc1NC(=O)c1c(-c2ccccc2Cl)noc1C	none
CCOC(=O)c1cc(S(=O)(=O)Nc2cccc(CC)c2)cn1C	none
Oc1c(C(c2ccccc2Cl)N2CCOCC2)ccc2cccnc12 (configuration not stated)	MITF inh 62.1, TEAD-YAP block 84.2
CCCCc1ccc(NC(=O)c2ccc(N(C)S(C)(=O)=O)cc2)cc1	TEAD-YAP block 35
CCOc1ccc(S(=O)(=O)Nc2nc3c(C)cccc3s2)cc1	none
N#CCCN(C(=O)CCl)c1ccccc1F	TEAD-YAP block 46.2
Cc1ccc2nc(C)c(C(=O)NC(C)C)n2c1	FBW7 activator 1.9
COc1cc(C(=O)N/N=C/c2ccc(O)cc2)cc(OC)c1OC	TEAD-YAP block 56.8
CC1CCCC(C)N1CC(O)Cn1cc(CO)c2ccccc21 (configuration not stated)	none
COc1ccccc1N1C(=O)c2ccc(C(=O)Nc3cc([N+](=O)[O-])ccc3O)cc2C1=O	FBW7 activator 2.1
C[C@@H](O)[C@@H]1NC(=O)[C@H]2CN(C(=O)OCc3ccccc3)CCN2C1=O	none
CC1=CC(=O)C=C(C)C1=NOS(=O)(=O)c1ccc(Br)cc1	none
CN(C)C(=O)Cn1c(SCC(=O)N2CCCc3ccccc32)nc2ccccc21	TEAD-YAP block 34.6
COC(=O)CCCN1C(=O)/C(=C\c2ccc3c(c2)OCO3)SC1=S	TEAD-YAP block 59.2
O=C(O)CCCNC(=O)Cc1c[nH]c2ccccc12	none
CC(C)N(CCNc1nc(-c2ccc(N3CCN(C)CC3)cc2)nc2c1ncn2C(C)C)C(C)C	TEAD-YAP block 39
C=CCc1ccc(O)c(-c2cc(CC=C)ccc2O)c1	none
CCOC(=O)c1c(N)sc(C(=O)Nc2ccc3c(c2)OCO3)c1C	TEAD-YAP block 79
O=C(c1cccc([N+](=O)[O-])c1)N1CCN(c2cccc(Cl)c2)CC1	none
CCC(C)N1C(=O)/C(=C/c2c(NCc3ccco3)nc3ccccn3c2=O)SC1=S (configuration not stated)	TEAD-YAP block 43.3
CC(C)n1cnc2c(NCc3ccccc3)nc(Nc3cccnc3)nc21	none
CC(C)(C)NS(=O)(=O)c1cc(Br)cc2c1N(C(=O)C1CC1)CC2	none
CCOC(=O)N1CCN(C(=O)C2CCN(Cc3cc(OC)ccc3OC)CC2)CC1	none
COc1cccc(/C=C2\NC(=S)NC2=O)c1O	TEAD-YAP block 76
COc1cc(CNc2ccc3c(c2)ncn3C)cc(OC)c1OC	TEAD-YAP block 63.0
Cc1cccc2oc(-c3ccc(N)cc3)nc12	TEAD-YAP block 51
Cc1nn(C)c(C)c1CN(C)S(=O)(=O)c1ccc2ccccc2c1	TEAD-YAP block 56
Cc1nc2sccn2c1-c1csc(Nc2ccc(Cl)cc2)n1	TEAD-YAP block 50
COc1cccc(C2C(C#N)=C(N)N(N(C)C)C3=C2C(=O)CC(c2ccccc2)C3)c1 (configuration not stated)	none
COC(=O)/C=C/CSc1nnc(-c2ccc(Cl)cc2Cl)o1	TEAD-YAP block 91.5
COc1ccccc1NC(=O)CSc1nnc(-c2cccnc2)n1-c1ccccc1C	TEAD-YAP block 70
COC(=O)C1=C(C)NC(=O)/C1=C\c1cc(C)n(-c2cccc(Cl)c2)c1C	none
CCn1cc(C(=O)OCC(=O)c2cc(C)n(Cc3ccco3)c2C)c(=O)c2ccc(C)nc21	none
O=C(Nc1ccc(Br)cc1Br)c1ccco1	none
CC(C)NC(=O)COC(=O)c1cnc(Cl)c(Cl)c1	none
CN(C)CCCN1C(=O)c2oc3ccccc3c(=O)c2C1c1ccc(F)cc1 (configuration not stated)	none
O=C(NCc1ccco1)C1CC12CCN(Cc1nc(-c3ccccc3)cs1)CC2 (configuration not stated)	TEAD-YAP block 56
COc1ccc(CN2CCN(C(=O)c3ccc(S(=O)(=O)c4ccc(F)cc4)c([N+](=O)[O-])c3)CC2)c(OC)c1OC	TEAD-YAP block 43
Brc1cccc(OCCN2CCNCC2)c1	none
CNC(=O)c1ccc(-c2ccc3c(c2)OCO3)nc1N1CCOCC1	none
CCCSc1nnc2c(n1)OC(c1c(C)[nH]n(-c3ccccc3)c1=O)Nc1ccccc1-2 (configuration not stated)	MITF inh 61
CCOc1ccc2ccccc2c1/C=N/NC(N)=S	TEAD-YAP block 40.3
CN1CCN(c2ccc(-c3cccc(C(=O)NCCOc4ccccc4)c3)cc2)CC1	none
Cc1sc(NC(=O)c2ccc(Cl)s2)c(C(N)=O)c1-c1ccc(F)cc1	TEAD-YAP block 36
CC1(C)CC(=O)C2=C(C1)NC(=S)NC2c1ccccc1 (configuration not stated)	TEAD-YAP block 54.8
CCOc1ccc2ncc(C#N)c(Nc3cc(OC)cc(OC)c3)c2c1	TEAD-YAP block 45
CCOC(=O)C(=CNc1cc(-c2cccc(Br)c2)[nH]n1)C(=O)OCC	none
CCN(CC)CCCNc1nc2cc(OC)c(OC)cc2c2nc(-c3ccccc3)nn12	TEAD-YAP block 32
O=[N+]([O-])c1ccc(OS(=O)(=O)c2ccc3ccccc3c2)c2ncccc12	TEAD-YAP block 48
CCCCc1ccc(C#N)c(SCC(=O)c2ccc(C(=O)CSc3nc(CCCC)ccc3C#N)cc2)n1	none
CCOc1ccc(NC(=O)c2ccc(F)c(S(=O)(=O)N(CC)Cc3ccccc3)c2)cc1	TEAD-YAP block 61.7
CCc1ccc(C2=NC(C)(CC)NC(c3cc(Cl)ccc3O)C2)cc1 (configuration not stated)	none
COc1cc(C2Nc3ccccc3NC3=C2C(=O)CC(c2ccccc2Cl)C3)ccc1O (configuration not stated)	TEAD-YAP block 51
O=C(Nc1ccc(F)cc1)c1ccc(=O)oc1	none
CCOC(=O)N1CCN(S(=O)(=O)c2ccc(Br)c(OC)c2)CC1	none
O=C1C(=O)N(Cc2cccc3ccccc23)c2ccc([N+](=O)[O-])cc21	TEAD-YAP block 35.1
CC(C)Oc1ccc(C(=O)Nc2nc(-c3ccc(F)cc3F)cs2)cc1	TEAD-YAP block 38
O=C(Cn1c(-c2ccccn2)nc2ccccc21)N1CCCCC1	none
O=C(COC(=O)c1ccc(O)cc1)NC1CCCCCC1	none
c1cn2cc(Cc3nnc4n3CCCCC4)nc2s1	none
Cc1ccc(CSc2ccc(C(=O)NNC(=O)c3ccccn3)cc2[N+](=O)[O-])cc1	TEAD-YAP block 50
CCCN(CCC)C(=O)C(CC)Sc1nc2n[nH]c(C)c2c(=N)n1-c1cccc(OC)c1 (configuration not stated)	TEAD-YAP block 50
